{"source": "ChEMBL document CHEMBL3988442", "about": "“University of Dundee, Small-Polar-MMV Screening Library” (2021)", "note": "The whole screen tested about 48,000 compounds, of which about 13,000 (27%) showed an effect of 50% or more. Some of the results follow.", "data": [{"system": "Wolbachia pipientis", "assay": "Anti-Wolbachia Cell-Based Screen", "type": "functional", "design": "scale not given: in the data most compounds retested in dose-response had high values", "settings": "5 µM", "units": {"Percent Effect": "%"}, "values": [{"smiles": "CN(C)CCNC(=O)[C@H]1C[C@H]2CN(c3ncccn3)C[C@H]2N1C.O=C(O)C(F)(F)F.O=C(O)C(F)(F)F.O=C(O)C(F)(F)F", "Percent Effect": -2.268}, {"smiles": "CN(C)C(=O)CN1CCCC2(CCN(c3ccc(C#N)cn3)C2)C1.O=C(O)C(F)(F)F", "note": "(centres undefined)", "Percent Effect": -7.726}, {"smiles": "COC[C@]12COC[C@H]1CN(Cc1cccnc1OC)C2", "Percent Effect": 3.857}, {"smiles": "Cl.O=C(N1CCOCC1)N1CCCC2(CCCNC2)C1", "note": "(centres undefined)", "Percent Effect": -22.36}, {"smiles": "O=C(O)C(F)(F)F.c1coc(CNc2ncc3c(n2)C2(CCNC2)COC3)c1", "note": "(centres undefined)", "Percent Effect": -4.361}, {"smiles": "O=C(C[C@@H]1COC[C@H]2CN(Cc3cccnc3)C[C@@H]12)N1CCCC1.O=C(O)C(F)(F)F.O=C(O)C(F)(F)F", "Percent Effect": 109.1}, {"smiles": "COCCn1c(C(=O)NCc2n[nH]c(C)n2)cc2ccccc21", "Percent Effect": -4.273}, {"smiles": "COCCN1CCN(c2ccc(C)nn2)Cc2cccnc21.O=C(O)C(F)(F)F", "Percent Effect": -12.27}, {"smiles": "O=C(O)C(F)(F)F.O=C(O)C(F)(F)F.O=C(O)C(F)(F)F.c1ccc(CO[C@@H]2CN(Cc3cccnc3)[C@@H]3COC[C@@H]32)nc1", "Percent Effect": 110.7}, {"smiles": "Cc1cc(Cl)ccc1C(=O)C1CCCN(Cc2cnc(N(C)C)s2)C1", "note": "(centres undefined)", "Percent Effect": 5.845}, {"smiles": "CN1CCC(N2CCOC3(CCCC3)C2)C1=O", "note": "(centres undefined)", "Percent Effect": 17.36}, {"smiles": "CCN(CC)C[C@H]1CN2CC[C@H]1C[C@@H]2CNC(=O)Nc1ccsc1", "Percent Effect": 12.78}, {"smiles": "CC(C)c1cc(CN2CCN(c3cccnc3)CC2)n(C)n1", "Percent Effect": 9.429}, {"smiles": "CN(C)Cc1cncc2c1CCN(C1CCOCC1)C2.Cl.Cl.Cl", "Percent Effect": 89.69}, {"smiles": "CNC(=O)CN1CCO[C@H]2CN(C(=O)c3ccncc3F)C[C@H]21.O=C(O)C(F)(F)F", "Percent Effect": -18.06}, {"smiles": "CC[C@@H]1N(Cc2ccccn2)CCC[C@]12CCC(=O)N2CCOC", "Percent Effect": 95.06}, {"smiles": "c1c[nH]c2nc(C3CCNCC3)nc-2c1", "Percent Effect": 118.5}, {"smiles": "CC(C)(C)CC(=O)N1C[C@H]2CCN[C@H]2C1", "Percent Effect": 123.1}, {"smiles": "O=C(O)C(F)(F)F.O=C(O)C(F)(F)F.O=C(O)C(F)(F)F.c1cnc(NC[C@H]2OC[C@@H]3CCN(Cc4cccnc4)C[C@@H]32)nc1", "Percent Effect": 106.3}, {"smiles": "Cc1cccc(CN2C(=O)CCC23CCNCC3)n1.O=C(O)C(F)(F)F.O=C(O)C(F)(F)F", "Percent Effect": 115.6}, {"smiles": "Cc1ccc(N2CC[C@@H]3CN(Cc4cc[nH]n4)C[C@@H]3C2)nn1.O=C(O)C(F)(F)F", "Percent Effect": -9.951}, {"smiles": "CC(C)c1nc(CC(=O)N2CCN(C)CC2c2ccccc2)cs1", "note": "(centres undefined)", "Percent Effect": 13.34}, {"smiles": "CC(C)CNC(=O)N1C[C@H]2CCN[C@H]2C1", "Percent Effect": -21.84}, {"smiles": "Cc1noc([C@@H]2C[C@H]3CN(Cc4cc(C)on4)C[C@H]3O2)n1.O=C(O)C(F)(F)F", "Percent Effect": 5.383}, {"smiles": "Cc1noc(C)c1CN1CC[C@H]2[C@H]1CCN2CC1CCOCC1.O=C(O)C(F)(F)F.O=C(O)C(F)(F)F", "Percent Effect": 115.6}, {"smiles": "CO[C@H]1CCN(S(=O)(=O)N(C)C)[C@@H]2CN(Cc3cccnc3)C[C@H]12.O=C(O)C(F)(F)F.O=C(O)C(F)(F)F", "Percent Effect": 0.8682}, {"smiles": "CCn1cc(CN2CCCN(C(=O)Cc3cccs3)CC2)cn1", "Percent Effect": -6.845}, {"smiles": "CCc1cc(N2CCNCC2)n2nc(C)c(C)c2n1", "Percent Effect": -8.161}, {"smiles": "CC[C@H]1CN2CC[C@H]1C[C@@H]2CNCc1ccc(OC)cc1", "Percent Effect": -6.876}, {"smiles": "CCNC(=O)CN1CCSC2(CCCCC2)C1", "Percent Effect": -30.52}, {"smiles": "CC1CCN(C[C@H]2CN3CC[C@H]2C[C@@H]3CNC(=O)c2ccco2)CC1", "Percent Effect": -5.154}, {"smiles": "Cc1nc(CN2CCOC3(CCCC3)C2)oc1C", "Percent Effect": 98.63}, {"smiles": "COc1ncc(CN2CCC3(CCCN(CC4CCC4)C3)C2)cn1", "note": "(centres undefined)", "Percent Effect": 83.26}, {"smiles": "COCCN1CCO[C@H]2CCN(C(=O)c3ccnnc3)CC[C@@H]21.O=C(O)C(F)(F)F", "Percent Effect": -6.928}, {"smiles": "Cc1cc(CN2C[C@H]3CC[C@@H]2CN(Cc2[nH]cnc2C)C3)on1", "Percent Effect": 1.495}, {"smiles": "Cn1cc(N2CC[C@@H]3CN(Cc4ccncc4)C[C@H]3C2=O)cn1.O=C(O)C(F)(F)F.O=C(O)C(F)(F)F", "Percent Effect": -47.34}, {"smiles": "COCCN1CCC12CCN(C(=O)Cc1cccs1)C2.O=C(O)C(F)(F)F", "note": "(centres undefined)", "Percent Effect": 10.38}, {"smiles": "CC(=O)N1CC[C@H]2N(C)CC[C@@]2(C(=O)Nc2cccnc2)CC1", "Percent Effect": 115.3}, {"smiles": "Cc1csc(C2(NCC(O)COC(C)C)CCCC2)n1", "note": "(centres undefined)", "Percent Effect": -1.656}, {"smiles": "COCCN1C[C@@H]2[C@@H](OC)CCN(Cc3cccc(C)n3)[C@@H]2C1.O=C(O)C(F)(F)F.O=C(O)C(F)(F)F.O=C(O)C(F)(F)F", "Percent Effect": 0.3153}, {"smiles": "Cc1cccc(CN2C[C@@H]3OCCN(S(=O)(=O)N(C)C)[C@@H]3C2)n1", "Percent Effect": 2.928}, {"smiles": "COc1cccc([C@@H]2CCN(Cc3ccc4ccccc4n3)C[C@H]2O)c1", "Percent Effect": -2.697}, {"smiles": "CN1CCCC1c1ccc(N2CCOCC2)cn1", "note": "(centres undefined)", "Percent Effect": 81.49}, {"smiles": "CC(C)N(C)Cc1cncc2c1CCN(C1CCOCC1)C2.Cl.Cl.Cl", "Percent Effect": 97.34}, {"smiles": "COc1cc(CNCC(O)c2ccc(F)c(F)c2)cc2c1OCO2", "note": "(centres undefined)", "Percent Effect": -3.918}, {"smiles": "OC[C@@H]1[C@H]2CN(c3ccccn3)CCN2C[C@H]1c1ccccc1", "Percent Effect": 110.4}, {"smiles": "CC[C@H]1CN2CC[C@H]1C[C@@H]2CNC(=O)Nc1cccc(C#N)c1", "Percent Effect": 1.181}, {"smiles": "O=C1CSC(c2ccc3c(c2)OCO3)c2cn[nH]c2N1", "note": "(centres undefined)", "Percent Effect": 128}, {"smiles": "Fc1cnccc1CN1CCC2(CCN2c2ncccn2)C1.O=C(O)C(F)(F)F", "note": "(centres undefined)", "Percent Effect": -1.377}, {"smiles": "CS(=O)(=O)N1CCO[C@@H]2CN(Cc3ccncc3)C[C@@H]2C1.O=C(O)C(F)(F)F.O=C(O)C(F)(F)F", "Percent Effect": 13.84}, {"smiles": "CNc1ncccc1C(=O)N1CCC2(CCN(C)C2)CC1", "Percent Effect": -14.87}, {"smiles": "CC(Cc1c(F)cccc1F)NC(=O)CN(CC(N)=O)C(C)C", "note": "(centres undefined)", "Percent Effect": 2.304}, {"smiles": "Cc1cc(CN2C[C@@H]3CN(Cc4ccsc4)CCO[C@@H]3C2)no1", "Percent Effect": -0.7027}, {"smiles": "CN(C)C(=O)CN1C[C@@H]2CC[C@H](C1)N(C(=O)Cc1ccccc1Cl)C2", "Percent Effect": -1.206}, {"smiles": "CN(C)Cc1cncc2c1CCN(CC(=O)N(C)C)C2", "Percent Effect": 91.67}, {"smiles": "O=C(O)C(F)(F)F.O=C(O)C(F)(F)F.c1ccc(O[C@@H]2CN(Cc3nccs3)[C@@H]3CCCO[C@@H]32)nc1", "Percent Effect": -2.827}, {"smiles": "CC(=O)c1cn(CC(=O)N2CCC3(CC2)OCCO3)c2ccccc12", "Percent Effect": -19.35}, {"smiles": "O=C1NC[C@H]2CN(Cc3ccccn3)CCN12", "Percent Effect": -1.346}, {"smiles": "O=C1NCCC12CN(CC1CC1)CC21CCNCC1", "note": "(centres undefined)", "Percent Effect": -8.947}, {"smiles": "Cc1nc(N(C)C)nc2c1COCC21CCN(CC2CC2)C1.O=C(O)C(F)(F)F", "note": "(centres undefined)", "Percent Effect": 103}, {"smiles": "O=C(O)C(F)(F)F.O=C(O)C(F)(F)F.c1ccc(OCC2C[C@@H]3[C@@H](C2)OCCN3Cc2ccoc2)nc1", "note": "(some centres undefined)", "Percent Effect": 92.52}, {"smiles": "CN(c1ncccc1C#N)C1CCN(Cc2ccncc2)CC1", "Percent Effect": -9.884}, {"smiles": "COc1ccc(C(=O)C2CCCN(CCCn3cccn3)C2)c(OC)c1", "note": "(centres undefined)", "Percent Effect": -1.04}, {"smiles": "CCN1CCC12CCN(C(=O)c1cc(C)on1)C2.O=C(O)C(F)(F)F", "note": "(centres undefined)", "Percent Effect": -17.49}, {"smiles": "O=C(Cc1cccnc1)N1C[C@H]2CC[C@@H]1CN(Cc1ccc(F)cc1)C2", "Percent Effect": 4.977}, {"smiles": "Cc1cccc(CN2CC[C@H]3OCC[C@@]3(C(=O)N3CCCO3)C2)n1.O=C(O)C(F)(F)F.O=C(O)C(F)(F)F", "Percent Effect": 104.8}, {"smiles": "CCCN1CC[C@@H]2OC[C@H](C(=O)Nc3cccnc3)C[C@@H]2C1.O=C(O)C(F)(F)F.O=C(O)C(F)(F)F", "Percent Effect": 103.7}, {"smiles": "O=C(c1onc2ccccc12)N1CCC2(CCCNC2)C1", "note": "(centres undefined)", "Percent Effect": 102.5}, {"smiles": "CCNC(=O)[C@H]1CN(Cc2ccccc2)C[C@@H]1C(=O)c1ccccc1", "Percent Effect": 155}, {"smiles": "Cc1c(CN2CCCC(C(=O)c3ccccc3)C2)cc(C#N)n1C", "note": "(centres undefined)", "Percent Effect": -33.94}, {"smiles": "Cc1ccc(CN2CC[C@@H]3[C@H]2CCC(=O)N3Cc2ccncc2)s1.O=C(O)C(F)(F)F.O=C(O)C(F)(F)F", "Percent Effect": 13.87}, {"smiles": "O=C(NCc1ccccn1)[C@@]12CCO[C@@H]1CCN(C1CCCC1)C2.O=C(O)C(F)(F)F.O=C(O)C(F)(F)F", "Percent Effect": 86.28}, {"smiles": "Cc1cc(CN2CC[C@@H]3O[C@@H](c4nnc(C)o4)C[C@H]3C2)no1", "Percent Effect": 110.6}, {"smiles": "O=C(O)C(F)(F)F.O=C(O)C(F)(F)F.O=C([C@H]1CN(Cc2cccnc2)C[C@H]2OCC[C@@H]12)N1CCCO1", "Percent Effect": -1.635}, {"smiles": "Cc1cnc(N2CCC3(CC2)COCCN(C(C)C)C3)nc1.O=C(O)C(F)(F)F", "Percent Effect": 7.175}, {"smiles": "Cc1nc(NCc2ccco2)nc2c1COCC21CCNC1.O=C(O)C(F)(F)F", "note": "(centres undefined)", "Percent Effect": -14.58}, {"smiles": "CC(C)c1nccc([C@H]2C[C@@H]3CCN(Cc4ccoc4)C[C@H]3O2)n1", "Percent Effect": -1.768}, {"smiles": "Cc1noc(C)c1CN(C)C(=O)CN1CC(c2ccccc2)CC1=O", "note": "(centres undefined)", "Percent Effect": -0.5183}, {"smiles": "COCCN1CCO[C@@H]2CN(Cc3ccccn3)C[C@@H]2C1.O=C(O)C(F)(F)F.O=C(O)C(F)(F)F.O=C(O)C(F)(F)F", "Percent Effect": -10.28}, {"smiles": "O=C(O)C(F)(F)F.O=C(O)C(F)(F)F.c1cnc2c(c1)CN(C1CCOC1)CCN2CC1CC1", "note": "(centres undefined)", "Percent Effect": -0.9537}, {"smiles": "CC(Cn1cncn1)NCc1n[nH]c2c1CCCCC2", "note": "(centres undefined)", "Percent Effect": -17.11}, {"smiles": "CN(c1ncccc1C#N)C1CCN(CCc2ccncc2)CC1", "Percent Effect": -9.489}, {"smiles": "COc1c(CNCCc2c[nH]c3ccccc23)c(C)nn1C", "Percent Effect": 86.16}, {"smiles": "Cc1ccc(N2C[C@@H]3CN(Cc4ccsc4)CCO[C@@H]3C2)nn1.O=C(O)C(F)(F)F.O=C(O)C(F)(F)F", "Percent Effect": -3.128}, {"smiles": "CC(C)C(NC(=O)c1ccco1)C(=O)N1CCC2(CC1)OCCO2", "note": "(centres undefined)", "Percent Effect": -15.39}, {"smiles": "O=C(c1ccc2c(c1)OCO2)N1CCC(C(=O)O)(c2ccccc2)CC1", "Percent Effect": 117.1}, {"smiles": "O=C(Cc1cccc(F)c1)N1CCN2C[C@H](Oc3cncnc3)C[C@H]2C1.O=C(O)C(F)(F)F", "Percent Effect": 1.194}, {"smiles": "c1ccc(-c2cc(CN3C[C@H]4CC[C@H]3C4)on2)cc1", "Percent Effect": 0.1259}, {"smiles": "CSC1(CNC(=O)NC(C)Cc2cccc(F)c2)CCOCC1", "note": "(centres undefined)", "Percent Effect": -4.564}]}]}
